Results taken from the supplement of paper PMC9262897, “Low-cost anti-mycobacterial drug discovery using engineered E. coli” (Nature Communications, 2022).
Where a name gives a salt, the structure may show the parent alone. ± gives the standard deviation of the averaged measurements.

Tested on: E. coli TESEC Mtb Alr
Assay: growth (OD600 after 10 h); higher = more growth (less inhibition)
Details: compound 0.1 mM
Protocol: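 TESEC Mtb Alr E. coli, or the Alr+ wild-type control, in 384-well plates with Prestwick library compounds at 0.1 mM and 1% DMSO, across arabinose induction levels of 1E3 to 1E7 nM. Growth is read as OD600 after 10 h at 37 °C in triplicate biological replicates.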

[1] = arabinose 1000 nM, raw OD600 reference: median of DMSO wells 0.294, cell-free background 0.041
[2] = arabinose 10000 nM, raw OD600 reference: median of DMSO wells 0.264, cell-free background 0.041
[3] = arabinose 100000 nM, raw OD600 reference: median of DMSO wells 0.201, cell-free background 0.041
[4] = arabinose 1000000 nM, raw OD600 reference: median of DMSO wells 0.193, cell-free background 0.041
[5] = arabinose 10000000 nM, raw OD600 reference: median of DMSO wells 0.146, cell-free background 0.041

SMILES | growth [1] | growth [2] | growth [3] | growth [4] | growth [5]
COc1nc(C)nc(Cl)c1NC1=NCCN1 [Moxonidine] | 0.298 ± 0.014 | 0.262 ± 0.0065 | 0.18 ± 0.013 | 0.187 ± 0.0025 | 0.133 ± 0.0069
COc1ccc([C@@H]2CC(=O)c3c(O)cc(O[C@@H]4O[C@H](CO[C@@H]5O[C@@H](C)[C@H](O)[C@@H](O)[C@H]5O)[C@@H](O)[C@H](O)[C@H]4O)cc3O2)cc1O [Hesperidin] | 0.289 ± 0.016 | 0.251 ± 0.0089 | 0.205 ± 0.0089 | 0.177 ± 0.0064 | 0.145 ± 0.0031
C#C[C@]1(O)CC[C@H]2[C@@H]3CCC4=CC(=O)CC[C@@H]4[C@H]3CC[C@@]21C [Norethindrone] | 0.221 ± 0.017 | 0.221 ± 0.012 | 0.179 ± 0.012 | 0.1044 ± 0.00092 | 0.134 ± 0.0033
CCc1oc2ccccc2c1C(=O)c1cc(Br)c(O)c(Br)c1 [Benzbromarone] | 0.0448 ± 0.0076 | 0.0403 ± 0.00069 | 0.0421 ± 0.0019 | 0.03953 ± 0.00015 | 0.047 ± 0.0017
CN(C)C(=N)NC(=N)N [Metformin hydrochloride] | 0.281 ± 0.026 | 0.258 ± 0.0057 | 0.238 ± 0.03 | 0.178 ± 0.0068 | 0.145 ± 0.0029
CC(C)C(=O)Nc1ccc([N+](=O)[O-])c(C(F)(F)F)c1 [Flutamide] | 0.189 ± 0.0088 | 0.161 ± 0.0036 | 0.203 ± 0.0051 | 0.0619 ± 0.00076 | 0.0856 ± 0.0029
CN(C)[C@@H]1C(=O)C(C(N)=O)=C(O)[C@@]2(O)C(=O)C3=C(O)c4c(O)ccc(Cl)c4[C@@H](O)[C@H]3C[C@@H]12 [Demeclocycline hydrochloride] | 0.0502 ± 0.0039 | 0.0459 ± 0.0013 | 0.0479 ± 0.0019 | 0.0435 ± 0.00079 | 0.0452 ± 0.0007
CNCCC(Oc1ccccc1OC)c1ccccc1 (stereo not given) [Nisoxetine hydrochloride] | 0.258 ± 0.011 | 0.2337 ± 0.0022 | 0.173 ± 0.004 | 0.153 ± 0.0049 | 0.139 ± 0.0023
